# According to paper PMC12820563, “FoxP3 forms a head-to-head dimer in vivo and stabilizes its multimerization on adjacent microsatellites”:
# The full ranking holds about 16,000 sequences; the median of “rpm ratio (pull-down/input)” is about 0.5, and the highest 2% start at about 5.5. This is one part of a sample in which the highest values are shown more often than they occur.
# Target: T1, MBP-FoxP3dN (Mus musculus, UniProt Q99JB6 188-423)
# T1 sequence: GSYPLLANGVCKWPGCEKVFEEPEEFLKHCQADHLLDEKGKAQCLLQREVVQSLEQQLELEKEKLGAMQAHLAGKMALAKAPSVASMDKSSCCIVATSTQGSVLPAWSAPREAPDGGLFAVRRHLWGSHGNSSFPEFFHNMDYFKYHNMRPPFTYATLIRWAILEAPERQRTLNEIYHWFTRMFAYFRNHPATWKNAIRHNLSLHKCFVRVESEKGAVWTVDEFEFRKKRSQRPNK
# Assay: PD-seq (MBP pull-down with sequencing); 20 mM Tris-HCl pH 7.5, 100 mM NaCl, 1.5 mM MgCl2, 0.4 uM protein, 0.1 uM dsDNA library, 30 min, room temperature, amylose pull-down; high values mean tight binding
# Details: protein: recombinant; tags: His6-MBP; chain copies: 2; dsDNA, one strand shown
# Summary of the method: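 Binding is given as reads-per-million enrichment, pull-down over input, with replicates pooled. The bait was an N-terminus-lacking mouse FoxP3 or FoxP1 fragment with a His6-MBP tag, expressed in E. coli and used at 0.4 µM with 0.1 µM Klenow-filled degenerate double-stranded DNA library for 30 min at room temperature in Tris pH 7.5 buffer with NaCl and MgCl2. Amylose resin pull-down with three washes was followed by proteinase K release, PCR barcoding and Illumina sequencing.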
row,Sequence,binding signal
1,GATGATTGTTCTCCCAGCTGATGAATTGTATTGTTCGAGTAAACAAATTTTCCTAATCTTTCTGTTCAAGCGCCATCTAC,6.04 RPM ratio (pull-down/input)
2,GATGATTGTTCTCCCAGCTGATGAATTTTGCGCCTCGAGTAAACAAATTTTCCTAATCTTTCTGTTCAAGCGCCATCTAC,2.67 RPM ratio (pull-down/input)
3,GATGATTGTTCTCCCAGCTGATGAATTTAGGGCTTCGAGTAAACAAATTTTCCTAATCTTTCTGTTCAAGCGCCATCTAC,0.514 RPM ratio (pull-down/input)
4,GATGATTGTTCTCCCAGCTGATGAATTTTTGCAATCGAGTAAACAAATTTTCCTAATCTTTCTGTTCAAGCGCCATCTAC,3.95 RPM ratio (pull-down/input)
5,GATGATTGTTCTCCCAGCTGATGAATTCAATTGCTCGAGTAAACAAATTTTCCTAATCTTTCTGTTCAAGCGCCATCTAC,2.31 RPM ratio (pull-down/input)
6,GATGATTGTTCTCCCAGCTGATGAATTTCTGCACTCGAGTAAACAAATTTTCCTAATCTTTCTGTTCAAGCGCCATCTAC,0.475 RPM ratio (pull-down/input)
7,GATGATTGTTCTCCCAGCTGATGAATTTGCATTCTCGAGTAAACAAATTTTCCTAATCTTTCTGTTCAAGCGCCATCTAC,6.29 RPM ratio (pull-down/input)
8,GATGATTGTTCTCCCAGCTGATGAATTTACTGGCTCGAGTAAACAAATTTTCCTAATCTTTCTGTTCAAGCGCCATCTAC,0.472 RPM ratio (pull-down/input)
9,GATGATTGTTCTCCCAGCTGATGAATTTATGATGTCGAGTAAACAAATTTTCCTAATCTTTCTGTTCAAGCGCCATCTAC,3.91 RPM ratio (pull-down/input)
10,GATGATTGTTCTCCCAGCTGATGAATTAGGTTGGTCGAGTAAACAAATTTTCCTAATCTTTCTGTTCAAGCGCCATCTAC,1.62 RPM ratio (pull-down/input)
11,GATGATTGTTCTCCCAGCTGATGAATTCATCTCATCGAGTAAACAAATTTTCCTAATCTTTCTGTTCAAGCGCCATCTAC,0.393 RPM ratio (pull-down/input)
12,GATGATTGTTCTCCCAGCTGATGAATTTGTTGGTTCGAGTAAACAAATTTTCCTAATCTTTCTGTTCAAGCGCCATCTAC,7.67 RPM ratio (pull-down/input)
13,GATGATTGTTCTCCCAGCTGATGAATTTTATTGGTCGAGTAAACAAATTTTCCTAATCTTTCTGTTCAAGCGCCATCTAC,4.94 RPM ratio (pull-down/input)
14,GATGATTGTTCTCCCAGCTGATGAATTCAGCAGCTCGAGTAAACAAATTTTCCTAATCTTTCTGTTCAAGCGCCATCTAC,0.994 RPM ratio (pull-down/input)
15,GATGATTGTTCTCCCAGCTGATGAATTTGATTTATCGAGTAAACAAATTTTCCTAATCTTTCTGTTCAAGCGCCATCTAC,2.99 RPM ratio (pull-down/input)
16,GATGATTGTTCTCCCAGCTGATGAATTTCAACGGTCGAGTAAACAAATTTTCCTAATCTTTCTGTTCAAGCGCCATCTAC,0.241 RPM ratio (pull-down/input)
17,GATGATTGTTCTCCCAGCTGATGAATTGATTTGATCGAGTAAACAAATTTTCCTAATCTTTCTGTTCAAGCGCCATCTAC,0.64 RPM ratio (pull-down/input)
18,GATGATTGTTCTCCCAGCTGATGAATTGGGGATTTCGAGTAAACAAATTTTCCTAATCTTTCTGTTCAAGCGCCATCTAC,0.404 RPM ratio (pull-down/input)
19,GATGATTGTTCTCCCAGCTGATGAATTACTTAACTCGAGTAAACAAATTTTCCTAATCTTTCTGTTCAAGCGCCATCTAC,0.277 RPM ratio (pull-down/input)
20,GATGATTGTTCTCCCAGCTGATGAATTTGTAATATCGAGTAAACAAATTTTCCTAATCTTTCTGTTCAAGCGCCATCTAC,1.95 RPM ratio (pull-down/input)
21,GATGATTGTTCTCCCAGCTGATGAATTCTGTTTTTCGAGTAAACAAATTTTCCTAATCTTTCTGTTCAAGCGCCATCTAC,5.51 RPM ratio (pull-down/input)

row,Sequence,binding signal
1,GATGATTGTTCTCCCAGCTGATGAATTGTTTTTCTCGAGTAAACAAATTTTCCTAATCTTTCTGTTCAAGCGCCATCTAC,4.35 RPM ratio (pull-down/input)
2,GATGATTGTTCTCCCAGCTGATGAATTGCGTAATTCGAGTAAACAAATTTTCCTAATCTTTCTGTTCAAGCGCCATCTAC,1.58 RPM ratio (pull-down/input)
3,GATGATTGTTCTCCCAGCTGATGAATTTTTTCAATCGAGTAAACAAATTTTCCTAATCTTTCTGTTCAAGCGCCATCTAC,0.247 RPM ratio (pull-down/input)
4,GATGATTGTTCTCCCAGCTGATGAATTTTTTTTATCGAGTAAACAAATTTTCCTAATCTTTCTGTTCAAGCGCCATCTAC,0.295 RPM ratio (pull-down/input)
5,GATGATTGTTCTCCCAGCTGATGAATTATTATTGTCGAGTAAACAAATTTTCCTAATCTTTCTGTTCAAGCGCCATCTAC,2.61 RPM ratio (pull-down/input)
6,GATGATTGTTCTCCCAGCTGATGAATTCGACGCATCGAGTAAACAAATTTTCCTAATCTTTCTGTTCAAGCGCCATCTAC,0.992 RPM ratio (pull-down/input)
7,GATGATTGTTCTCCCAGCTGATGAATTTTTTGAGTCGAGTAAACAAATTTTCCTAATCTTTCTGTTCAAGCGCCATCTAC,0.237 RPM ratio (pull-down/input)
8,GATGATTGTTCTCCCAGCTGATGAATTGGGCCGGTCGAGTAAACAAATTTTCCTAATCTTTCTGTTCAAGCGCCATCTAC,0.372 RPM ratio (pull-down/input)
9,GATGATTGTTCTCCCAGCTGATGAATTGCTAACTTCGAGTAAACAAATTTTCCTAATCTTTCTGTTCAAGCGCCATCTAC,0.723 RPM ratio (pull-down/input)
10,GATGATTGTTCTCCCAGCTGATGAATTGCCCGAATCGAGTAAACAAATTTTCCTAATCTTTCTGTTCAAGCGCCATCTAC,0.311 RPM ratio (pull-down/input)
11,GATGATTGTTCTCCCAGCTGATGAATTTATCCGTTCGAGTAAACAAATTTTCCTAATCTTTCTGTTCAAGCGCCATCTAC,0.58 RPM ratio (pull-down/input)
12,GATGATTGTTCTCCCAGCTGATGAATTAACAAATTCGAGTAAACAAATTTTCCTAATCTTTCTGTTCAAGCGCCATCTAC,0.494 RPM ratio (pull-down/input)
13,GATGATTGTTCTCCCAGCTGATGAATTTTTATTGTCGAGTAAACAAATTTTCCTAATCTTTCTGTTCAAGCGCCATCTAC,0.972 RPM ratio (pull-down/input)
14,GATGATTGTTCTCCCAGCTGATGAATTTCTTAGCTCGAGTAAACAAATTTTCCTAATCTTTCTGTTCAAGCGCCATCTAC,0.342 RPM ratio (pull-down/input)
15,GATGATTGTTCTCCCAGCTGATGAATTGTTAGTGTCGAGTAAACAAATTTTCCTAATCTTTCTGTTCAAGCGCCATCTAC,4.19 RPM ratio (pull-down/input)
16,GATGATTGTTCTCCCAGCTGATGAATTCCGTCAATCGAGTAAACAAATTTTCCTAATCTTTCTGTTCAAGCGCCATCTAC,0.393 RPM ratio (pull-down/input)
17,GATGATTGTTCTCCCAGCTGATGAATTAAACGCATCGAGTAAACAAATTTTCCTAATCTTTCTGTTCAAGCGCCATCTAC,1.19 RPM ratio (pull-down/input)
18,GATGATTGTTCTCCCAGCTGATGAATTAAGCGCCTCGAGTAAACAAATTTTCCTAATCTTTCTGTTCAAGCGCCATCTAC,1.4 RPM ratio (pull-down/input)
19,GATGATTGTTCTCCCAGCTGATGAATTTCGGTGCTCGAGTAAACAAATTTTCCTAATCTTTCTGTTCAAGCGCCATCTAC,0.541 RPM ratio (pull-down/input)
20,GATGATTGTTCTCCCAGCTGATGAATTTTTTGCTTCGAGTAAACAAATTTTCCTAATCTTTCTGTTCAAGCGCCATCTAC,0.306 RPM ratio (pull-down/input)
21,GATGATTGTTCTCCCAGCTGATGAATTCAGCTCATCGAGTAAACAAATTTTCCTAATCTTTCTGTTCAAGCGCCATCTAC,0.381 RPM ratio (pull-down/input)

row,Sequence,binding signal
1,GATGATTGTTCTCCCAGCTGATGAATTCACGTCATCGAGTAAACAAATTTTCCTAATCTTTCTGTTCAAGCGCCATCTAC,0.59 RPM ratio (pull-down/input)
2,GATGATTGTTCTCCCAGCTGATGAATTGCCACTCTCGAGTAAACAAATTTTCCTAATCTTTCTGTTCAAGCGCCATCTAC,1.37 RPM ratio (pull-down/input)
3,GATGATTGTTCTCCCAGCTGATGAATTTGCGCCTTCGAGTAAACAAATTTTCCTAATCTTTCTGTTCAAGCGCCATCTAC,3.88 RPM ratio (pull-down/input)
4,GATGATTGTTCTCCCAGCTGATGAATTCCGGCGTTCGAGTAAACAAATTTTCCTAATCTTTCTGTTCAAGCGCCATCTAC,1.07 RPM ratio (pull-down/input)
5,GATGATTGTTCTCCCAGCTGATGAATTTGGTTAGTCGAGTAAACAAATTTTCCTAATCTTTCTGTTCAAGCGCCATCTAC,2.03 RPM ratio (pull-down/input)
6,GATGATTGTTCTCCCAGCTGATGAATTCTACGCATCGAGTAAACAAATTTTCCTAATCTTTCTGTTCAAGCGCCATCTAC,0.854 RPM ratio (pull-down/input)
7,GATGATTGTTCTCCCAGCTGATGAATTGTACTTTTCGAGTAAACAAATTTTCCTAATCTTTCTGTTCAAGCGCCATCTAC,0.551 RPM ratio (pull-down/input)
8,GATGATTGTTCTCCCAGCTGATGAATTTTAGCATTCGAGTAAACAAATTTTCCTAATCTTTCTGTTCAAGCGCCATCTAC,5.97 RPM ratio (pull-down/input)
9,GATGATTGTTCTCCCAGCTGATGAATTCCGCCATTCGAGTAAACAAATTTTCCTAATCTTTCTGTTCAAGCGCCATCTAC,5.49 RPM ratio (pull-down/input)
10,GATGATTGTTCTCCCAGCTGATGAATTCTAGCATTCGAGTAAACAAATTTTCCTAATCTTTCTGTTCAAGCGCCATCTAC,5.17 RPM ratio (pull-down/input)
11,GATGATTGTTCTCCCAGCTGATGAATTATTTCTTTCGAGTAAACAAATTTTCCTAATCTTTCTGTTCAAGCGCCATCTAC,0.419 RPM ratio (pull-down/input)
12,GATGATTGTTCTCCCAGCTGATGAATTCGGAACGTCGAGTAAACAAATTTTCCTAATCTTTCTGTTCAAGCGCCATCTAC,0.297 RPM ratio (pull-down/input)
13,GATGATTGTTCTCCCAGCTGATGAATTTTTACGATCGAGTAAACAAATTTTCCTAATCTTTCTGTTCAAGCGCCATCTAC,0.226 RPM ratio (pull-down/input)
14,GATGATTGTTCTCCCAGCTGATGAATTATGCGCGTCGAGTAAACAAATTTTCCTAATCTTTCTGTTCAAGCGCCATCTAC,3.33 RPM ratio (pull-down/input)
15,GATGATTGTTCTCCCAGCTGATGAATTTGTTTCTTCGAGTAAACAAATTTTCCTAATCTTTCTGTTCAAGCGCCATCTAC,6.78 RPM ratio (pull-down/input)
16,GATGATTGTTCTCCCAGCTGATGAATTCTGTATTTCGAGTAAACAAATTTTCCTAATCTTTCTGTTCAAGCGCCATCTAC,4.09 RPM ratio (pull-down/input)
17,GATGATTGTTCTCCCAGCTGATGAATTCTTAGTTTCGAGTAAACAAATTTTCCTAATCTTTCTGTTCAAGCGCCATCTAC,0.302 RPM ratio (pull-down/input)
18,GATGATTGTTCTCCCAGCTGATGAATTGTGTTCATCGAGTAAACAAATTTTCCTAATCTTTCTGTTCAAGCGCCATCTAC,1.77 RPM ratio (pull-down/input)
19,GATGATTGTTCTCCCAGCTGATGAATTTCGCATTTCGAGTAAACAAATTTTCCTAATCTTTCTGTTCAAGCGCCATCTAC,6.94 RPM ratio (pull-down/input)
20,GATGATTGTTCTCCCAGCTGATGAATTAGAGATGTCGAGTAAACAAATTTTCCTAATCTTTCTGTTCAAGCGCCATCTAC,0.424 RPM ratio (pull-down/input)
21,GATGATTGTTCTCCCAGCTGATGAATTGTTTGCTTCGAGTAAACAAATTTTCCTAATCTTTCTGTTCAAGCGCCATCTAC,6.19 RPM ratio (pull-down/input)
